Bioassay records (PubChem)
PAFAH1B3 inh – PAFAH1B3 enzyme inhibitors, primary screen, biochemical, fluorescence polarization, human. recombinant PAFAH1B3, FP-rhodamine probe. Platelet-activating factor acetylhydrolase IB subunit alpha1 (Homo sapiens), Q15102. actives 0.28% (n = 340,000). inhibition, % at 3.39 µM;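 active = inhibition above the screen-wide average of all tested compounds plus 3 SD, cut at about 25% in these data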;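 also: 0% = enzyme with DMSO only and 100% = wells lacking PAFAH1B3 protein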
Fh CTSL1 inh – Fasciola hepatica cathepsin L1 inhibitors, primary screen, counter-screen for PFM18AAP inhibitor project, biochemical, QFRET, fluorogenic peptide substrate | recombinant F. hepatica cathepsin L1, Z-Leu-Arg-MCA fluorescence | inhibition, % at 5.96 µM | actives 0.49% (n = 300,000);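 active = inhibition above the mean of all tested compounds plus 3 SD, set per screening campaign, cut at about 17% in these data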;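 also: 0% = plate median of test compound wells and 100% = 1 µM Z-Phe-Ala-diazomethylketone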
pPAFAH inh – pPAFAH enzyme inhibitors, primary screen, biochemical, fluorescence polarization, human. recombinant pPAFAH, FP-rhodamine probe fluorescence polarization. Platelet-activating factor acetylhydrolase (Homo sapiens), Q13093. inhibition, % at 3.39 µM. AID 463082, 2010. actives 1.5% (n = 330,000);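 active = inhibition above the mean inhibition across the screen plus 3 SD, cut at about 25% in these data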;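 also: inhibitors block binding of the rhodamine activity-based probe so polarization drops; 0% = enzyme with DMSO and 100% = wells lacking pPAFAH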
PAFAH2 FP inh – PAFAH2 enzyme inhibitors, primary screen, biochemical, fluorescence polarization, human | recombinant PAFAH2, FP-rhodamine activity probe | inhibition, % at 3.39 µM | actives 0.99% (n = 340,000);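 active = inhibition above the mean over all tested compounds plus 3 SD, cut at about 30% in these data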;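 also: inhibitors block probe labeling of enzyme so polarization drops; 0% = enzyme with DMSO and 100% = wells lacking PAFAH2 protein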
PAFAH1B2 inh – PAFAH1B2 enzyme inhibitors, primary screen, biochemical, fluorescence polarization, human. actives 1.2% (n = 340,000). Platelet-activating factor acetylhydrolase IB subunit alpha2 (Homo sapiens), P68402. inhibition, % at 3.39 µM. AID 492953, 2010. recombinant PAFAH1B2, FP-rhodamine activity probe;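 active = inhibition above the mean of all tested compounds plus 3 SD, cut at about 24% in these data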;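 also: 0% = enzyme with DMSO and 100% = wells lacking PAFAH1B2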
PP5 primary – PP5 phosphatase inhibitors, primary screen, biochemical, fluorescence. Serine/threonine-protein phosphatase 5 (Homo sapiens), P53041. purified PP5c, OMFP substrate fluorescence. inhibition, % at 6.7 µM. actives 0.18% (n = 320,000). AID 1987, 2009;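 active = inhibition above the campaign's mean inhibition across all tested compounds plus 3 SD, cut at about 9.5% in these data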;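 also: 0% = DMSO only and 100% = 100 µM cantharidin control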
Target sequence (P53041 whole entry, looked up): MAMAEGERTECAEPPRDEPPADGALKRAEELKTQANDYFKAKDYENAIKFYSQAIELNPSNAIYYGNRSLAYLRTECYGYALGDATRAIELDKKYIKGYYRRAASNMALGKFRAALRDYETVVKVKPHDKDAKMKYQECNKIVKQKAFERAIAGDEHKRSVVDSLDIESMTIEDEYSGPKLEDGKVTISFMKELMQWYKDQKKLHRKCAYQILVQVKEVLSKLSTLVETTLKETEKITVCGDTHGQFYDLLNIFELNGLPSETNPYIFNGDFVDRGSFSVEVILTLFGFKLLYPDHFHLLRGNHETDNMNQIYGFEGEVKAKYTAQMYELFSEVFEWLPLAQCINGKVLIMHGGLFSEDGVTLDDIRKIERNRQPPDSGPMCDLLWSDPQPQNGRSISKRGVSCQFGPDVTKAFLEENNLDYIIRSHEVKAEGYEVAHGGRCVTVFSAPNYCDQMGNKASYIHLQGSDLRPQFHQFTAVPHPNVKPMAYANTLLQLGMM
An asterisk follows results filed as active; · = no result shown. This is a sample that favours compounds with a hit; in the whole collection about 3% have one here.

SMILES	PAFAH1B3 inh	Fh CTSL1 inh	pPAFAH inh	PAFAH2 FP inh	PAFAH1B2 inh	PP5 primary
CC[C@H](C)[C@H]1CNC(=O)C(=O)N1CC1CCN(CCc2ccccc2)CC1	8	·	·	-7	3	·
Cc1ccc(CNC(=O)COC(=O)c2cccc(S(=O)(=O)N3CCCCC3)c2)cc1	4	·	4	17	0	3
CCOC(=O)c1c2c(n(Cc3ccccc3)c1C)C(=O)C(=O)c1ccccc1-2	79*	·	·	52*	30*	·
O=C(Nc1ccc(NC(=O)C2CCCCC2)nc1)c1cccc(F)c1	2	·	·	-8	3	·
CC1(C)COC(c2cc3c(cc2Br)OCO3)OC1	1	·	·	4	0	·
CCOc1cc(/C=N/N=C2/NC(=O)C(CC(=O)O)S2)ccc1OCc1ccc(Cl)cc1 (configuration not stated)	0	6	25*	0	1	1
COc1cc(/C=C/C(=O)c2ccc3c(c2)OCCO3)cc(Br)c1OCC(=O)N(C)C	6	1	3	-4	2	0
COc1ccc(/C=N/Nc2cc(OC)ncn2)cc1	3	5	0	1	3	6
Oc1ccc(N2CCN(C(c3cccs3)c3nnnn3CCc3ccccc3)CC2)cc1 (configuration not stated)	3	0	30*	0	19	2
COc1cc(CNCCCN2CCOCC2)cc(Cl)c1OCC(=O)NC(C)(C)C	3	1	1	-6	7	-1
O=C(OCC(=O)N1CCC(c2ccccc2)=N1)c1ccc([N+](=O)[O-])s1	16	7	25*	21	15	1
COc1ccc2cc(C(c3nnnn3C(C)(C)C)N3CCc4ccccc4C3)c(=O)[nH]c2c1 (configuration not stated)	·	1	34*	·	·	1
O=C(O)c1ccc(N/N=C/C2=C(N3CCOCC3)C(=C\c3ccccc3)/CC2)cc1	8	1	28*	8	4	2
Cc1cccc(Nc2nnc(SC/C(O)=C(\C#N)c3nc4ccccc4[nH]3)s2)c1	16	2	25*	-13	20	-1
CCCn1nc(NS(=O)(=O)c2cccc3nonc23)c2cc3cccc(C)c3nc21	3	3	29*	13	10	5
CCOC(=O)CSc1nc(N)c(C#N)c(-c2ccc(OCC)cc2)c1C#N	2	1	-2	1	-3	4
CCCCC(=O)NC(=O)NC(c1ccccc1)c1ccccc1	0	33*	5	5	5	2
CCCN(C(=O)Cc1c(C(=O)O)n(C)c2ccccc12)c1cccc(C)c1	6	-1	-1	4	13	3
N#Cc1nc(COc2ccc(Br)cc2)oc1NCCCn1ccnc1	-1	-2	1	0	25*	5
CCN(CC)CCN(C(=O)CCS(=O)(=O)c1ccccc1)c1nc2cc(C)cc(C)c2s1	1	34*	3	-10	3	1
O=C(Nc1ccc(NS(=O)(=O)c2ccccc2)cc1)c1ccccc1Cl	3	·	25*	6	6	·
CCc1cc(C(=O)N=Nc2c(O)[nH]c3ccc([N+](=O)[O-])cc23)c2ccccc2n1	8	14	33*	1	-2	1
O=C(CSc1nnc(COc2ccc(Cl)cc2)o1)NC1CC2CCC1C2 (configuration not stated)	5	10	10	2	24*	4
COc1ccc(C2=CC3=C(Br)C(=O)C(C)(OC(=O)c4cccs4)C(=O)C3=CO2)cc1 (configuration not stated)	1	-1	28*	10	9	2
O=C(Cc1ccccc1)NC1(O)C(=O)c2ccccc2C1=O	·	34*	-4	·	·	7
SMILES	PAFAH1B3 inh	Fh CTSL1 inh	pPAFAH inh	PAFAH2 FP inh	PAFAH1B2 inh	PP5 primary
CCOC(=O)C1(Cc2ccc(Cl)cc2)CCN(C(=O)c2sc(C)nc2C)CC1	-2	6	5	-5	6	-3
CCN1CCCC1CNC(=O)c1ccc2c(c1)N(Cc1ccccc1F)C(=O)c1ccccc1S2(=O)=O (configuration not stated)	-2	52*	-2	2	2	2
CCOC(=O)c1c(C)[nH]c(C)c1C(=O)COC(=O)/C=C/c1cccc(F)c1	5	-5	2	2	-2	3
Cc1ccc(NS(=O)(=O)c2ccc3c(c2)C(=O)c2ccccc2C3=O)c(C)c1	12	0	32*	11	2	2
Cc1ccc(S(=O)(=O)N2CCOCC2)cc1NC(=O)COC(=O)C1=COCCO1	1	-6	3	23	3	-1
COc1cc(CNCC(C)C)cc(Br)c1OCC(=O)Nc1ccccc1	8	0	4	0	-1	1
CCOC(=O)c1nc(SC)n(C)c1C(=O)OCC	2	·	·	-1	0	·
Cc1ccc(NC(=O)CN(C)S(=O)(=O)c2cccs2)cc1C	-4	5	3	-6	-2	1
COC(=O)CSc1ccc(S(=O)(=O)N2CCC(C)CC2)cc1[N+](=O)[O-]	-5	-1	2	-4	27*	1
CC(C)c1c(C(=O)N/N=C/c2ccc(C(F)(F)F)cc2)nnn1-c1nonc1N	2	5	-25	-5	0	6
CCOC(=O)[C@H]1[C@H]2COc3cc(OC)ccc3[C@@H]2N2C(=O)CN(C)C(=O)[C@@]12C	14	·	-1	-4	2	·
CC(C)CN(C(=O)COc1ccc(-c2nnco2)cc1)C1CCS(=O)(=O)C1 (configuration not stated)	9	0	5	1	3	3
COC(=O)c1ccc(C(=O)OC)c(NC(=O)CN(c2ccccc2)S(=O)(=O)N(C)C)c1	1	37*	4	8	5	2
